Measurements taken from PubChem BioAssay (NCATS).
Results filed as inconclusive are left out. A call without a number means that no potency is given here. Active and inactive are the calls of the source. Unless noted, the call rests on the fitted dose curve; in most records, active means well fitted curve in the direction sought with a large enough effect; inconclusive means small, poorly fitted or top-dose-only effect, or another doubt; inactive means no such curve, though single readings can be large; an effect the other way counts as inactive or inconclusive.

What was measured:
[1] = target: Ferritin light chain (Equus caballus) (UniProt P02791); test: qHTS Validation Assay for Identification of Novel General Anesthetics (AID 2323); further: series mostly up to about 77 µM
Sequence of Ferritin light chain (Equus caballus) (P02791 2-175 limits assumed): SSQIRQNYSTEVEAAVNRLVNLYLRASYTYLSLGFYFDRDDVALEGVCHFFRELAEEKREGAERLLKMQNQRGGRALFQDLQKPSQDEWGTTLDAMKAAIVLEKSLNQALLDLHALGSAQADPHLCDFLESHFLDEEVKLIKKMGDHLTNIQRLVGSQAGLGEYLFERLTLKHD
Procedure, shortened: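 10 uM horse-spleen apoferritin + 1-AMA (50% saturated, PBS); cpd pin-transferred, 10 min RT. Ex 380/Em 535 nm endpoint. Activity normalized between free 1-AMA and 1-AMA/apoferritin; 4-parameter Hill fit of concentration-response.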

[2] = target: ATP-dependent DNA helicase Q1 (Homo sapiens) (UniProt P46063); test: qHTS Validation Assay for Inhibitors of RecQ-Like Dna Helicase 1 (RECQ1) (AID 2353)
Sequence of ATP-dependent DNA helicase Q1 (Homo sapiens) (P46063 whole entry, looked up): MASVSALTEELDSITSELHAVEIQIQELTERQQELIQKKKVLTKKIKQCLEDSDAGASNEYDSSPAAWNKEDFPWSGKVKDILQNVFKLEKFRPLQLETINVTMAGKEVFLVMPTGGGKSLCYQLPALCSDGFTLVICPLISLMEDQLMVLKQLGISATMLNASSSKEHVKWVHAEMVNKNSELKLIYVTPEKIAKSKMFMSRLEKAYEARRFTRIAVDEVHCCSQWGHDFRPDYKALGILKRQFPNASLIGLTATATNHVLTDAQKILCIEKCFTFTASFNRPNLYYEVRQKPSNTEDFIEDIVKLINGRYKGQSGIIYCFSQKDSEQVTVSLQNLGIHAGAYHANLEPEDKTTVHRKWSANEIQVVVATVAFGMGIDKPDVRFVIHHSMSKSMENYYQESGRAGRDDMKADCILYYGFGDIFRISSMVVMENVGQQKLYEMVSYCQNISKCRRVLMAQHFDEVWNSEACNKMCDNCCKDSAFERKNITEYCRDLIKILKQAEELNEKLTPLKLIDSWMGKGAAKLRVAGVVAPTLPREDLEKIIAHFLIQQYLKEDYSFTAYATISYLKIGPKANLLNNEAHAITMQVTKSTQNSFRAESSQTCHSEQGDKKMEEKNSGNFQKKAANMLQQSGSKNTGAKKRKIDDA
Procedure, shortened: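 50 nM RECQ1T1 preincubated 15 min with compound in Tris pH 8.0 buffer with MgCl2, DTT, Tween-20 and 2.5 ug/ml poly(dI-dC); started with 200 nM TAMRA/BHQ-2 forked duplex and 2 mM ATP. Unwinding read as fluorescence (525/598 nm), two reads 2 h apart.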

[3] = Cytometric Cell-Based qHTS for Inhibitors of the mTORC1 Signaling Pathway in MEF (Tsc2-/-, p53-/-) Cells (AID 2660);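 further: percent of cells above a phospho-rpS6 to PI ratio cutoff in each well; series mostly up to about 38 µM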
Procedure, shortened: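 Readout: Alexa-488 phospho-rpS6 (Ser235/236) intensity divided by PI intensity, thresholded against 7.5 nM rapamycin wells and reported as % positive cells. PI cell count served as the viability measure. Compound exposure was 24 hrs at 37 degree Celsius.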

[4] = High Content Imaging Cell-Based qHTS for Inhibitors of the mTORC1 Signaling Pathway in MEF (Tsc2-/-, p53-/-) Cells (AID 2666);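 further: percent of cells scored positive for phospho-rpS6 Ser235/236 immunostaining by imaging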
Procedure, shortened: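 Read-out: % positive cells per well, with thresholds from highest- and lowest-signal wells, based on phospho-rpS6 (Ser235/236) intensity normalized to Hoechst nuclear stain. Cells: Tsc2-/-, p53-/- MEFs carrying empty vector; compound 24 hrs, 37 degree Celsius.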

[5] = Cytometry Cell-Based qHTS for Inhibitors of the mTORC1 Signaling Pathway in MEF cells (AID 2668); further: potency means the concentration at half of the fitted maximal effect
Procedure, shortened: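 Read-out: phospho-rpS6 Ser235/236 immunofluorescence normalized to propidium iodide intensity, scored as % active cells against a rapamycin (7.5 nM) threshold. Cells: Tsc2-/-, p53-/- MEFs stably expressing WT Tsc2, compound-treated 24 hrs at 37 degree Celsius.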

[6] = Validation screen for inhibitors of Lassa infection (AID 463096; calls by dose curve; further: potency means the concentration at half of the fitted maximal effect)
[7] = target: Ubiquitin carboxyl-terminal hydrolase 2 (Homo sapiens) (UniProt O75604); test: qHTS Validation Assay for Inhibitors of Ubiquitin-specific Protease USP2a Using CHOP2 as the Reporter (AID 463106)
Sequence of Ubiquitin carboxyl-terminal hydrolase 2 (Homo sapiens) (O75604 whole entry, looked up): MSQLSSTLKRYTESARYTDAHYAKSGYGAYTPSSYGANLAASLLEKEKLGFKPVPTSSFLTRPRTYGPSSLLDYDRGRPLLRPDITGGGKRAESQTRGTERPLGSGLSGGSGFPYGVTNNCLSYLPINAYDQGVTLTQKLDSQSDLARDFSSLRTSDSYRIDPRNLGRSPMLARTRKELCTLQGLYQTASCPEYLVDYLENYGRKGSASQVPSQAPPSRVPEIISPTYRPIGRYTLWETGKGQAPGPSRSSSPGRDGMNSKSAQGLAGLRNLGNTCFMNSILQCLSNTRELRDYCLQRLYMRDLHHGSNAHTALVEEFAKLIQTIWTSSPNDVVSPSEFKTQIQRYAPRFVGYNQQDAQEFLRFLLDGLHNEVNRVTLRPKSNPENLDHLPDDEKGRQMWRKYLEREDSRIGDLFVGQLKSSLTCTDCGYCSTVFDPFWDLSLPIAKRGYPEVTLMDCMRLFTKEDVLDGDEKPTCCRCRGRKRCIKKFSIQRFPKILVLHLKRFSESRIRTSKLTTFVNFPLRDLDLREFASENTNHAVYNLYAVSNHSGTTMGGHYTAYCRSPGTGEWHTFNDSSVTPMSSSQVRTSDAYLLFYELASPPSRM
Procedure, shortened: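 USP2 core (10nM final) was preincubated with compound for 30min at RT in 20mM Tris-HCl pH 8.0, 2mM CaCl2, 2mM beta-mercaptoethanol, 0.05% CHAPS. Ub-CHOP2 and reporter substrate (25nM each) were added, and fluorescence (Ex 485/Em 531nm) was read after 60min.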

[8] = qHTS Assay for Modulators of Human Peripheral Myelin Protein 22 (PMP22) Expression/Activity (AID 1967; active means well fitted curve in the direction sought with a large enough effect in the signal ratio; the % refers to the signal ratio)
Description: Charcot-Marie-Tooth-Association [CMTA]
NIH Chemical Genomics Center [NCGC]
Charcot-Marie-Tooth (CMT) disease was first characterized by Jean-Martin Charcot and Pierre Marie in France and, independently, by Howard Henry Tooth in England in 1886. CMT is one of the most common inherited neurological diseases, affecting about 125,000 Americans. […] The most common cause of CMT is known as CMT1A, and is caused by a duplication of the PMP22 gene, leading to over-expression of this protein. PMP22 is a glycosylated intrinsic membrane protein accounting for 2-5% of the myelin protein content and over-expression leads to demyelination and subsequently axonal loss.
A cell-based assay for PMP22 expression modulation was developed by Drs. Ned Mantei and Ueli Suter on behalf of the CMTA. This assay employs a mouse Schwann cell line, MSC80 (Boutry et al., 1992), that was engineered to have the mouse Pmp22 promoter driving expression of a green light-emitting click beetle luciferase (CBG68; Chroma-Gl developed by Promega Corp). A red light-emitting click beetle luciferase (CBR; developed by Promega Corp: CBG68 and CBR differ by only a few amino acids within the D-luciferin binding pocket) under control of the EF-alpha promoter is also stably expressed in the same cells for use as an internal control for nonspecific promoter- or reporter-based effects.
NCGC Assay Protocol Summary:
Cells were seeded in white solid 1536-well plates at between 500-750 cells/4uL in DMEM medium containing 10% FBS, w/o phenol red. After overnight incubation at 37 degree Celsius/5% C02, 23 nL of compounds or DMSO were delivered to each well using a pin tool, followed by 24h-incubation at 37 degree Celsius/5% C02. Then 4 uL Chroma-Glo luminescent substrate mix (Promega) was added to each well. Luminescence was measured on a ViewLux plate reader (Perkin Elmer) using a 540/25 nm filter for green luminescence and a 618/8 nm filter for red luminescence. The green and red luminescent signals were corrected for red and green luminescence filter overlap using filter calibration constants (determined using control cell lines expressing either the green or red CBLuc reporters using the procedures given in Davis et al., 2007). The %Activity was determined from the ratio of corrected green/red luminescent values. Green luminescent and ratio %Activity was determined by normalizing to the signal between of untreated cells (0% Activity)
Keywords: luminescence, PMP22, CMT1A, NCGC, CMTA, qHTS
Concentration-response curves were fitted to the signals arising from the green luminescence (PMP22 promoter driven expression) and the red luminescence (control promoter) as well as the calculated ratio. The concentration-effect curves were then classified based on curve quality (r2), response magnitude and degree of measured activity.

[9] = qHTS Assay for Identification of Small Molecule Inducers of Hypoxia Response (AID 2120; active means well fitted curve in the direction sought with a large enough effect in the signal ratio, with a control signal flat, not every such curve was filed as active; the % refers to the signal ratio)
Procedure, shortened: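 HRE-bla ME-180 cells in Opti-MEM with 0.5% dialyzed FBS, pre-plated 4-5 h, then compound titration for 17 h at 37 degrees Celsius. CCF4 loaded 2.5 h at room temperature; 460/530 nm ratio gave %Activity and AC50 for induction.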

[10] = target: RecQ-like DNA helicase BLM (Homo sapiens) (UniProt P54132); test: qHTS Validation Assay for Inhibitors of Bloom's syndrome helicase (BLM) (AID 2364)
Sequence of RecQ-like DNA helicase BLM (Homo sapiens) (P54132 whole entry, looked up): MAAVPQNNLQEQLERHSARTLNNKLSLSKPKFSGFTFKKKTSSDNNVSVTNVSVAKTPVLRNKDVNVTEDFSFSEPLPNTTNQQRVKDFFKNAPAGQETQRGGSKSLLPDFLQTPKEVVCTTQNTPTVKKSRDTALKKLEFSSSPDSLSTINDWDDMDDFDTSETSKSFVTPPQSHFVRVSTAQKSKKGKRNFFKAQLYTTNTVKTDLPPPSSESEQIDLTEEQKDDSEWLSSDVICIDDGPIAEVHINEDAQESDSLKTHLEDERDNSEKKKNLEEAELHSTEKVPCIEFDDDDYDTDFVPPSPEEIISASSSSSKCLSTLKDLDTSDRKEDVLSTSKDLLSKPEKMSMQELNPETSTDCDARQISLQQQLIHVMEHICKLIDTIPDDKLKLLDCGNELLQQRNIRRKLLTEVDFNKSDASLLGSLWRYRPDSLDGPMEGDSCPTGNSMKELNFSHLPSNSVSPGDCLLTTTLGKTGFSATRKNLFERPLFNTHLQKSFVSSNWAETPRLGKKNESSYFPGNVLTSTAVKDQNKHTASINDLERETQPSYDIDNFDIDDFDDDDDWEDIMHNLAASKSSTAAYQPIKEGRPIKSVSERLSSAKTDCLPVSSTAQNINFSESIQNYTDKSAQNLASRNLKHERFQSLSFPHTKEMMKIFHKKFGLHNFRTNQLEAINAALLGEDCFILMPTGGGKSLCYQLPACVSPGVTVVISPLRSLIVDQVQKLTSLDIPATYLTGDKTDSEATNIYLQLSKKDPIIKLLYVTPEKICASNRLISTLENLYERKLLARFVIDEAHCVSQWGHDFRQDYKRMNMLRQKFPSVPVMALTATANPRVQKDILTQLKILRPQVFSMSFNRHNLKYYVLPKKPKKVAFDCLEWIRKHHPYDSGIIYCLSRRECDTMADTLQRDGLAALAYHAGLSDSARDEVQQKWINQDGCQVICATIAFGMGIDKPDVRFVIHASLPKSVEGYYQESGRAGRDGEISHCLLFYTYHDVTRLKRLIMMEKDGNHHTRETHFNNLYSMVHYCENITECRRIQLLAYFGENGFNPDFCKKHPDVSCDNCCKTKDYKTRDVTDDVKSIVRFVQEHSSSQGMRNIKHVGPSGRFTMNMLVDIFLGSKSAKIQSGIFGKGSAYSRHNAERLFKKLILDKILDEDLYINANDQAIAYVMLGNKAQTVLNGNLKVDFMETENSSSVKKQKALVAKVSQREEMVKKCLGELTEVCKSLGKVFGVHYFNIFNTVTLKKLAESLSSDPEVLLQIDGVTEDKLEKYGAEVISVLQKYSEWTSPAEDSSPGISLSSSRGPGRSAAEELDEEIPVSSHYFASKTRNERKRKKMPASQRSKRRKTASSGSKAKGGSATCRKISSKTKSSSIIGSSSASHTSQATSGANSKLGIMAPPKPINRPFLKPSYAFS
Procedure, shortened: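 BLM 50 nM in 25 mM Tris-HCl pH 8.0, 5 mM NaCl, 2 mM MgCl2, 1 mM DTT, 0.01% Tween-20, 2.5 ug/ml poly(dI-dC); 15 min cpd preinc, RT. Start: 200 nM forked DNA + 2 mM ATP (final). TAMRA read, 2 reads 2 h apart.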

Structure (SMILES)	outcome [1]	outcome [2]	outcome [3]	Potency [4]	Potency [5]	Potency [6]	Potency [7]	outcome [8]	outcome [9]	Potency [10]
CC(CCc1ccccc1)NC(C)C(O)c1ccc(O)cc1 (centres undefined)	inactive	inactive	inactive	inactive	inactive	inactive	inactive			
CCn1cc(C(=O)O)c(=O)c2ccc(C)nc21	inactive	inactive				inactive		inactive		
OCCOc1ccccc1									inactive	
c1ccc2c(c1)OCC(C1=NCCN1)O2 (centres undefined)	inactive	inactive			4.65 µM (active)	20 µM (active)	inactive			
Cc1cccc(C)c1NC1=NCCCS1	inactive	inactive	inactive	inactive	inactive	inactive	inactive			
OCCN1CCN(CCCN2c3ccccc3Sc3ccc(C(F)(F)F)cc32)CC1	inactive									
O=c1[nH]c2ccccc2n1CCCN1CCC(n2c(=O)[nH]c3cc(Cl)ccc32)CC1	inactive	inactive	inactive	inactive		inactive	inactive			inactive
C[C@]12C/C(=C/O)C(=O)C[C@@H]1CC[C@@H]1[C@@H]2CC[C@@]2(C)[C@H]1CC[C@]2(C)O									inactive	
CC(=O)[C@H]1CC[C@H]2[C@@H]3CC[C@H]4C[C@H](O)CC[C@]4(C)[C@H]3C(=O)C[C@]12C	inactive	inactive	inactive	inactive	inactive	inactive	inactive	inactive		inactive
CCC1(C2=NCCN2)Cc2ccccc2O1 (centres undefined)	inactive	inactive	inactive	inactive	inactive	inactive	inactive			inactive
NCC1(CC(=O)O)CCCCC1	inactive	inactive	inactive	inactive	inactive	inactive				
Nc1ccncc1	inactive	inactive	inactive	inactive	inactive	inactive	inactive			inactive
CNCC(O)c1ccc(O)cc1 (centres undefined)	inactive	inactive	inactive	inactive	inactive	inactive	inactive		inactive	
COC[C@H]1OC(=O)c2coc3c2[C@@]1(C)C1=C(C3=O)C2CCC(=O)[C@@]2(C)C[C@H]1OC(C)=O (some centres undefined)	inactive	inactive	inactive	inactive	inactive		inactive			inactive
CCCN1CCC[C@@H]2Cc3nc(N)ncc3C[C@H]21	inactive	inactive	inactive	inactive	inactive	inactive	inactive			inactive
Cc1ncc(CNC(=O)N(CCCl)N=O)c(N)n1	inactive	inactive	inactive	inactive	inactive	inactive	inactive			
NN=C(N)N	inactive	inactive	inactive	inactive	inactive	inactive	inactive			
COc1ccc(Cc2nccc3cc(OC)c(OC)cc23)cc1OC	inactive	inactive				inactive				
CC[N+](CC)(CC)CC	inactive	inactive				inactive				inactive
COc1ccccc1N1CCNCC1	inactive	inactive	inactive	inactive	inactive	inactive	inactive	inactive		inactive
CN1C[C@H](CNC(=O)OCc2ccccc2)C[C@@H]2c3cccc4c3c(cn4C)C[C@H]21	inactive	inactive			inactive		inactive			
Cc1ccc(S(=O)(=O)N[C@@H](CCCCN)C(=O)CCl)cc1	inactive	inactive	inactive	inactive	inactive	inactive	inactive			inactive
